Source: PubChem BioAssay (NCATS)
Records with an inconclusive call do not appear. Where a call stands in place of a potency, no number is given. Activity calls are given as the source filed them. Calls come from the whole dose curve; as a rule, active = well fitted inhibition curve with a large enough effect; inconclusive = small, poorly fitted or top-dose-only effect; inactive = flat fitted curve, though single readings scatter.

Key:
Experiment in all cases: qHTS profiling for inhibitors of Plasmodium falciparum proliferation (AID 504749); note: nearly all actives have a fitted effect of over 60% in size
Conditions in all cases: P. falciparum in erythrocytes, SYBR Green DNA, 72 h; series mostly up to 28.7 µM
CP256 = tested on: CP256
Procedure, shortened: (§1)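 In a 72 h erythrocytic culture (37 C, humidified, 5% CO2) at 2.5% hematocrit and 0.3% starting parasitemia, compounds were tested; SYBR Green I in detergent lysis buffer stained parasite DNA overnight.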

CP260 = tested on: CP260
Procedure, shortened: as §1

CP262 = tested on: CP262
Procedure, shortened: as §1

CP265 = tested on: CP265
Procedure, shortened: as §1

CP266 = tested on: CP266
Procedure, shortened: as §1

CP268 = tested on: CP268
Procedure, shortened: as §1

CP269 = tested on: CP269
Procedure, shortened: as §1

CP286 = tested on: CP286
Procedure, shortened: as §1

CP291 = tested on: CP291
Procedure, shortened: as §1

CP297 = tested on: CP297
Procedure, shortened: as §1
Potency is the fitted concentration of half-maximal effect.

SMILES	Potency (CP256)	Potency (CP260)	Potency (CP262)	Potency (CP265)	Potency (CP266)	Potency (CP268)	Potency (CP269)	Potency (CP286)	Potency (CP291)	Potency (CP297)
COc1ccc(/C=C/C(=O)OCCC(C)C)cc1	inactive	inactive	inactive	inactive	inactive	inactive	inactive	inactive	inactive	–
CCOC(C)OCC	inactive	inactive	inactive	inactive	inactive	inactive	inactive	inactive	inactive	inactive
Cc1cc(C(=O)NCCc2ccc(S(=O)(=O)NC(=O)NN3CCCCCC3)cc2)no1	inactive	inactive	inactive	inactive	inactive	inactive	inactive	inactive	inactive	–
CCCCCCCCCCCCCCCCCC(=O)OCC(C)O (configuration not stated)	inactive	inactive	inactive	inactive	inactive	inactive	inactive	inactive	inactive	inactive
Nc1nccs1	inactive	inactive	inactive	inactive	inactive	inactive	inactive	inactive	inactive	inactive
CNC(=O)c1c(I)c(C(=O)NCC(=O)Nc2c(I)c(C(=O)O)c(I)c(C(=O)NCCO)c2I)c(I)c(N(C)C(C)=O)c1I	inactive	inactive	inactive	inactive	inactive	inactive	inactive	inactive	inactive	inactive
N[C@H](CC(=O)O)C(=O)O	inactive	inactive	inactive	inactive	inactive	inactive	inactive	inactive	inactive	inactive
OCl	inactive	inactive	inactive	inactive	inactive	inactive	inactive	inactive	inactive	inactive
CC(/C=C/C=C(\C)C(=O)O[C@@H]1O[C@H](CO[C@@H]2O[C@H](CO)[C@@H](O)[C@H](O)[C@H]2O)[C@@H](O)[C@H](O)[C@H]1O)=C\C=C\C=C(C)\C=C\C=C(/C)C(=O)O[C@@H]1O[C@H](CO[C@@H]2O[C@H](CO)[C@@H](O)[C@H](O)[C@H]2O)[C@@H](O)[C@H](O)[C@H]1O	inactive	inactive	inactive	inactive	inactive	inactive	inactive	inactive	inactive	inactive
CNC(=O)C[C@@H](N)C(=O)N[C@@H](C(=O)N[C@@H]1C(=O)N2[C@@H]1SC(C)(C)[C@@H]2C(=O)O)c1ccc(O)cc1	inactive	inactive	inactive	inactive	inactive	inactive	inactive	inactive	inactive	inactive
NC(=S)NS(=O)(=O)c1ccc(N)cc1	inactive	inactive	inactive	inactive	inactive	inactive	inactive	inactive	inactive	inactive
CC(C)c1ncc([N+](=O)[O-])n1C	inactive	inactive	inactive	inactive	inactive	inactive	inactive	inactive	inactive	inactive
O=C1NCCN1c1ncc([N+](=O)[O-])s1	inactive	inactive	inactive	inactive	inactive	inactive	inactive	inactive	inactive	inactive
O=C1CCC(=O)N1CO	inactive	inactive	inactive	inactive	inactive	inactive	inactive	inactive	inactive	–
COc1ccccc1N1CCN(CCCC(=O)c2ccc(F)cc2)CC1	inactive	inactive	inactive	inactive	inactive	inactive	inactive	inactive	inactive	inactive
CCc1ccc(S(=O)(=O)O)cc1	inactive	inactive	inactive	inactive	inactive	inactive	inactive	inactive	inactive	–
Cc1ncc(COP(=O)(O)O)c(CN)c1O	inactive	inactive	inactive	inactive	inactive	inactive	inactive	inactive	inactive	inactive
CC(C)CCCC(C)NC(C)C (configuration not stated)	inactive	inactive	inactive	inactive	inactive	inactive	inactive	inactive	inactive	–
CO/N=C(/C(=O)N[C@@H]1C(=O)N2C(C(=O)O)=C(COC(N)=O)CS[C@H]12)c1ccco1	inactive	inactive	inactive	inactive	inactive	inactive	inactive	inactive	inactive	–
O=P(O)(O)OC[C@H]1O[C@](O)(COP(=O)(O)O)[C@@H](O)[C@@H]1O	inactive	inactive	inactive	inactive	inactive	inactive	inactive	inactive	inactive	–
O=C1CCC(c2ccccc2)(C2CCN(Cc3ccccc3)CC2)C(=O)N1 (configuration not stated)	inactive	inactive	inactive	inactive	inactive	inactive	inactive	inactive	inactive	–
CCC(Cc1c(I)cc(I)c(O)c1I)C(=O)O (configuration not stated)	inactive	inactive	inactive	inactive	inactive	inactive	inactive	inactive	inactive	inactive
S=C1SCN(Cc2ccccc2)CN1Cc1ccccc1	inactive	inactive	inactive	inactive	inactive	inactive	inactive	inactive	inactive	inactive
COc1cc(C)c(/C=C/C(C)=C/C=C/C(C)=C/C(=O)O)c(C)c1C	inactive	inactive	inactive	inactive	inactive	inactive	inactive	inactive	inactive	–

SMILES	Potency (CP256)	Potency (CP260)	Potency (CP262)	Potency (CP265)	Potency (CP266)	Potency (CP268)	Potency (CP269)	Potency (CP286)	Potency (CP291)	Potency (CP297)
C=CCN1CCCC1CNC(=O)c1cc(S(N)(=O)=O)cc(OC)c1OC (configuration not stated)	inactive	inactive	inactive	inactive	inactive	inactive	inactive	inactive	inactive	inactive
COC1=C(OC)C(=O)C(C/C=C(\C)CC/C=C(\C)CC/C=C(\C)CC/C=C(\C)CC/C=C(\C)CC/C=C(\C)CC/C=C(\C)CC/C=C(\C)CC/C=C(\C)CCC=C(C)C)=C(C)C1=O	inactive	inactive	inactive	inactive	inactive	inactive	inactive	inactive	inactive	inactive
C=CC[N+]1([C@H]2C[C@H]3[C@@H]4CC[C@H]5C[C@H](O)[C@@H](N6CCOCC6)C[C@]5(C)[C@H]4CC[C@]3(C)[C@H]2OC(C)=O)CCCC1	11.2 µM (active)	–	–	–	–	–	–	–	–	–
O=C(O)Cc1cc(I)c(Oc2ccc(O)c(I)c2)c(I)c1	inactive	inactive	inactive	inactive	inactive	inactive	inactive	inactive	inactive	inactive
CCCCCCCCCCCCCC(=O)OCC(COP(=O)([O-])OCC[N+](C)(C)C)OC(=O)CCCCCCCCCCCCC (configuration not stated)	inactive	inactive	inactive	inactive	inactive	inactive	inactive	inactive	inactive	inactive
CC12CCC(C1)C(C)(C)C2=O (configuration not stated)	inactive	inactive	inactive	inactive	inactive	inactive	inactive	inactive	inactive	inactive
CC1=CC(=C(c2ccc(N)cc2)c2ccc(N)cc2)C=CC1=N	2.24 µM (active)	2.51 µM (active)	4.78 µM (active)	3.16 µM (active)	7.57 µM (active)	6.01 µM (active)	4.26 µM (active)	1.41 µM (active)	3.01 µM (active)	4.78 µM (active)
CCOC(=S)SSC(=S)OCC	inactive	inactive	inactive	inactive	inactive	inactive	inactive	inactive	inactive	inactive
CCN(CC)CCC(=O)N1c2ccccc2Sc2ccc(Cl)cc21	11.2 µM (active)	8.91 µM (active)	–	–	–	–	–	–	–	–
O=P(O)(O)O	inactive	inactive	inactive	inactive	inactive	inactive	inactive	inactive	inactive	inactive
CC1(C)S[C@@H]2[C@H](NC(=O)C3(N)CCCCC3)C(=O)N2[C@H]1C(=O)O	inactive	inactive	inactive	inactive	inactive	inactive	inactive	inactive	inactive	inactive
C=CC(=O)O	inactive	inactive	inactive	inactive	inactive	inactive	inactive	inactive	inactive	inactive
C=CC[C@@H]1/C=C(\C)C[C@H](C)C[C@H](OC)[C@H]2O[C@@](O)(C(=O)C(=O)N3CCCC[C@H]3C(=O)O[C@H](/C(C)=C/[C@@H]3CC[C@@H](O)[C@H](OC)C3)[C@H](C)[C@@H](O)CC1=O)[C@H](C)C[C@@H]2OC	0.708 µM (active)	0.794 µM (active)	4.26 µM (active)	0.631 µM (active)	8.49 µM (active)	0.849 µM (active)	3.79 µM (active)	1 µM (active)	6.75 µM (active)	1.9 µM (active)
O=C(O)/C=C/C(=O)Nc1ccc(S(=O)(=O)Nc2nccs2)cc1	inactive	inactive	inactive	inactive	inactive	inactive	inactive	inactive	inactive	–
CCCCC/C=C\C/C=C\C/C=C\CCCCC(=O)O	inactive	inactive	inactive	inactive	inactive	inactive	inactive	inactive	inactive	–
O=C1c2ccccc2C(=O)c2c1ccc(O)c2O	inactive	inactive	inactive	inactive	inactive	inactive	inactive	inactive	inactive	inactive
CC1CCCCN1CCCOC(=O)c1ccccc1 (configuration not stated)	inactive	inactive	inactive	inactive	inactive	inactive	inactive	inactive	inactive	inactive
c1ccc2ccccc2c1	inactive	inactive	inactive	inactive	inactive	inactive	inactive	inactive	inactive	inactive
NC(=O)[C@H]1O[C@@H](O)[C@H](O)[C@@H](O)[C@@H]1O	inactive	inactive	inactive	inactive	inactive	inactive	inactive	inactive	inactive	inactive
CC(C)=CCC/C(C)=C/CC/C(C)=C/CC/C=C(\C)CC/C=C(\C)CCC=C(C)C	inactive	inactive	inactive	inactive	inactive	inactive	inactive	inactive	inactive	inactive
O=C(O)c1ccc(OCCn2ccnc2)cc1	inactive	inactive	inactive	inactive	inactive	inactive	inactive	inactive	inactive	inactive
O=C(OC1C[C@@H]2CC3C[C@H](C1)N2CC3=O)c1c[nH]c2ccccc12 (some centres not stated)	inactive	inactive	inactive	inactive	inactive	inactive	inactive	inactive	inactive	inactive
OC/C=C/c1ccccc1	inactive	inactive	inactive	inactive	inactive	inactive	inactive	inactive	inactive	inactive
